According to PubChem BioAssay (NCATS):
Records with an inconclusive call do not appear. Unmarked numbers belong to inactive results. Calls of active or inactive are those of the source. The call rests on the fitted dose curve; in most records, active means well fitted curve in the direction sought with a large enough effect; inconclusive means small, poorly fitted or top-dose-only effect, or another doubt; inactive means no such curve, though single readings can be large; an effect the other way counts as inactive or inconclusive.

Experiments:
[1] = Quantitative High-Throughput drug screen in 47 multiple myeloma cell lines against the NCATS MIPE library collection: KMS12PE_JCRB cell viability assay (AID 1918972); further: nearly all actives have a fitted effect of over 30% in size; further: potency means the concentration at half of the fitted maximal effect;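 on viability: 100% = DMSO only wells and 0% = wells with media alone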
Method in brief: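 Viability readout: CellTiter-Glo luminescence following 5 min room-temperature incubation with reagent. Prior exposure: 48 h, 37C, humidified 5% CO2, 500 cells per well.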

[2] = Quantitative High-Throughput drug screen in 47 multiple myeloma cell lines against the NCATS MIPE library collection: MOLP8_DSMZ cell viability assay (AID 1918977);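 further: 100% = DMSO-only wells and 0% = media-only wells without cells; nearly all actives have a fitted effect of over 45% in size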
Method in brief: (§1)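 Cells were exposed to library compounds for 48 hours, after which ATP was measured by CellTiter-Glo. Signal was taken as median relative luminescence units.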

[3] = Quantitative High-Throughput drug screen in 47 multiple myeloma cell lines against the NCATS MIPE library collection: NCIH929_DSMZ cell viability assay (AID 1918978); further: nearly all actives have a fitted effect of over 35% in size; further: potency means the concentration at half of the fitted maximal effect
Method in brief: as §1

[4] = Quantitative High-Throughput drug screen in 47 multiple myeloma cell lines against the NCATS MIPE library collection: MM1S_ATCC cell viability assay (AID 1918980); further: nearly all actives have a fitted effect of over 45% in size; further: potency means the concentration at half of the fitted maximal effect;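 on viability (% of control): 100% = wells with DMSO only and 0% = wells with media only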
Method in brief: as §1

[5] = Quantitative High-Throughput drug screen in 47 multiple myeloma cell lines against the NCATS MIPE library collection: LP1_DSMZ cell viability assay (AID 1918982); further: nearly all actives have a fitted effect of over 35% in size; further: potency means the concentration at half of the fitted maximal effect
Method in brief: as §1

[6] = Quantitative High-Throughput drug screen in 47 multiple myeloma cell lines against the NCATS MIPE library collection: KMS28PE_JCRB cell viability assay (AID 1918983); further: nearly all actives have a fitted effect of over 35% in size; further: potency means the concentration at half of the fitted maximal effect
Method in brief: as §1

[7] = Quantitative High-Throughput drug screen in 47 multiple myeloma cell lines against the NCATS MIPE library collection: OPM1_PLB cell viability assay (AID 1918989); further: nearly all actives have a fitted effect of over 40% in size; further: potency means the concentration at half of the fitted maximal effect;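 on viability (% of control): 100% = DMSO-only wells and 0% = media-only wells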
Method in brief: as §1

[8] = Quantitative High-Throughput drug screen in 47 multiple myeloma cell lines against the NCATS MIPE library collection: SKMM1_PLB cell viability assay (AID 1919863); conditions: SKMM1 myeloma viability, CellTiter-Glo ATP, 48 h; viability: hits give low values; further: nearly all actives have a fitted effect of over 35% in size; further: potency means the concentration at half of the fitted maximal effect
Method in brief: as §1

[9] = Quantitative High-Throughput drug screen in 47 multiple myeloma cell lines against the NCATS MIPE library collection: U266_ATCC cell viability assay (AID 1919864); further: nearly all actives have a fitted effect of over 35% in size; further: potency means the concentration at half of the fitted maximal effect
Method in brief: as §1

[10] = Quantitative High-Throughput drug screen in 47 multiple myeloma cell lines against the NCATS MIPE library collection: XG6_PLB cell viability assay (AID 1919865); further: nearly all actives have a fitted effect of over 40% in size; further: potency means the concentration at half of the fitted maximal effect;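 on viability (% of control): 100% = DMSO-only wells and 0% = media-only wells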
Method in brief: as §1

[11] = Quantitative High-Throughput drug screen in 47 multiple myeloma cell lines against the NCATS MIPE library collection: OCIMY1_PLB cell viability assay (AID 1918979)
Method in brief: as §1

[12] = Quantitative High-Throughput drug screen in 47 multiple myeloma cell lines against the NCATS MIPE library collection: MM1R_ATCC cell viability assay (AID 1918981); further: nearly all actives have a fitted effect of over 35% in size; further: potency means the concentration at half of the fitted maximal effect
Method in brief: as §1

[13] = Quantitative High-Throughput drug screen in 47 multiple myeloma cell lines against the NCATS MIPE library collection: OCIMY5_PLB cell viability assay (AID 1918988); further: nearly all actives have a fitted effect of over 65% in size; further: potency means the concentration at half of the fitted maximal effect
Method in brief: as §1

[14] = Quantitative High-Throughput drug screen in 47 multiple myeloma cell lines against the NCATS MIPE library collection: MMM1_PLB cell viability assay (AID 1918976)
Method in brief: as §1

[15] = Quantitative High-Throughput drug screen in 47 multiple myeloma cell lines against the NCATS MIPE library collection: OCIMY7_PLB cell viability assay (AID 1918987); conditions: OCI-MY7 myeloma viability, CellTiter-Glo ATP, 48 h; viability (% of DMSO): at 45.8 µM (top of the series); further: nearly all actives have a fitted effect of over 65% in size; further: potency means the concentration at half of the fitted maximal effect
Method in brief: as §1

[16] = Quantitative High-Throughput drug screen in 47 multiple myeloma cell lines against the NCATS MIPE library collection: L363_DSMZ cell viability assay (AID 1918984); conditions: L363 myeloma viability, CellTiter-Glo ATP luminescence, 48 h; viability (% of control): at 45.8 µM (top of the series); further: nearly all actives have a fitted effect of over 40% in size; further: potency means the concentration at half of the fitted maximal effect
Method in brief: as §1

[17] = Quantitative High-Throughput drug screen in 47 multiple myeloma cell lines against the NCATS MIPE library collection: KMS34_JCRB cell viability assay (AID 1918985); further: potency means the concentration at half of the fitted maximal effect; nearly all actives have a fitted effect of over 40% in size
Method in brief: as §1

Row | SMILES | Potency [1] | Potency [2] | Potency [3] | Potency [4] | Potency [5] | Potency [6] | Potency [7] | Potency [8] | Potency [9] | Potency [10] | Potency [11] | Potency [12] | Potency [13] | Potency [14] | Potency [15] | Potency [16] | viability [8] [%] | Potency [17]
1 | Cc1cc2nc3c(=O)[nH]c(=O)nc-3n(CC(O)C(O)C(O)CO)c2cc1C (stereo unspecified) | inactive | inactive | inactive | inactive | inactive | 0.0833 µM (active) | 18.7 µM (active) | 20.9 µM (active) | inactive | 7.43 µM (active) | – | – | – | – | – | – | – | –
2 | CCNC(=O)[C@H]1O[C@@H](n2cnc3c(N)nc(NCCc4ccc(CCC(=O)O)cc4)nc32)[C@H](O)[C@H]1O | 0.132 µM (active) | – | 0.332 µM (active) | 0.332 µM (active) | – | – | inactive | – | 0.118 µM (active) | – | inactive | 0.0526 µM (active) | 0.0662 µM (active) | – | – | – | – | –
3 | COc1c(C)c2c(c(O)c1CC=C(C)CCC(=O)O)C(=O)OC2 | 14.8 µM (active) | – | – | 3.72 µM (active) | – | 4.69 µM (active) | 11.8 µM (active) | 5.26 µM (active) | 8.33 µM (active) | 3.32 µM (active) | – | 11.8 µM (active) | 7.43 µM (active) | 1.18 µM (active) | 4.69 µM (active) | – | – | –
4 | COc1ccc(CCN(C)CCCOc2ccc(S(=O)(=O)c3[nH]c4ccccc4c3C(C)C)cc2)cc1OC | inactive | – | – | 20.9 µM (active) | – | 16.6 µM (active) | 23.5 µM (active) | – | 18.7 µM (active) | 26.4 µM (active) | – | – | – | 9.35 µM (active) | – | inactive | 110 | –
5 | COC1CCC(C(=O)c2ccc3nc4c(cc3c2)CCCO4)CC1 (stereo unspecified) | 14.8 µM (active) | – | 23.5 µM (active) | 20.9 µM (active) | – | 23.5 µM (active) | 14.8 µM (active) | 26.4 µM (active) | 18.7 µM (active) | 16.6 µM (active) | – | – | 26.4 µM (active) | 2.64 µM (active) | – | 23.5 µM (active) | – | 29.6 µM (active)
6 | CCCCn1c(=O)n(Cc2ccccc2F)c(=O)c2[nH]c(Cc3ccc(NC(C)=O)cc3)nc21 | inactive | inactive | inactive | 20.9 µM (active) | inactive | 18.7 µM (active) | – | – | 18.7 µM (active) | inactive | – | inactive | 11.8 µM (active) | – | – | inactive | – | 5.9 µM (active)
7 | Oc1ccc(C=Cc2cc(O)cc(O)c2)cc1 | inactive | – | inactive | 18.7 µM (active) | – | inactive | inactive | – | – | – | – | 16.6 µM (active) | 13.2 µM (active) | 16.6 µM (active) | – | – | – | 5.26 µM (active)
8 | CCCCCCCCCCCCCCCC(=O)O[C@H]1[C@@H](O)[C@@H](O)[C@@H]([C@H](NC(=O)[C@@H]2C[C@@H](CCC)CN2C)[C@H](C)Cl)O[C@@H]1SC | inactive | – | 2.96 µM (active) | 18.7 µM (active) | – | inactive | – | – | 18.7 µM (active) | – | – | inactive | inactive | 4.18 µM (active) | – | – | – | –
9 | CC1C(=O)OC2C(O)C34C5CC(C(C)(C)C)C36C(OC(=O)C6O)OC4(C(=O)O5)C12O (stereo unspecified) | inactive | – | inactive | 20.9 µM (active) | inactive | inactive | inactive | 11.8 µM (active) | inactive | – | – | inactive | – | 0.0187 µM (active) | inactive | – | – | 23.5 µM (active)
10 | CN(C)CCOc1ccc(C(=C(CCCl)c2ccccc2)c2ccccc2)cc1 | inactive | – | inactive | 1.18 µM (active) | – | 26.4 µM (active) | 7.43 µM (active) | 23.5 µM (active) | – | – | – | 23.5 µM (active) | 26.4 µM (active) | 23.5 µM (active) | 5.9 µM (active) | – | – | –
11 | Cc1c(-c2cccc3c(CCCOc4cccc5ccccc45)c(C(=O)O)n(Cc4cccnc4)c23)c(COc2ccc(N3CCN([S+](=O)([O-])N(C)C)CC3)cc2)nn1C | inactive | – | 3.72 µM (active) | 23.5 µM (active) | 18.7 µM (active) | – | – | 23.5 µM (active) | – | – | inactive | – | – | – | – | inactive | – | –
12 | C#CCN(C)CC1=Cc2ccccc2Oc2ccccc21 | inactive | inactive | inactive | – | – | 18.7 µM (active) | inactive | – | – | inactive | – | – | 20.9 µM (active) | – | – | – | – | –
13 | CC(C)c1c(C(=O)Nc2ccccc2)c(-c2ccccc2)c(-c2ccc(F)cc2)n1CC[C@H](O)C[C@@H](O)CC(=O)O | 6.62 µM (active) | – | – | 16.6 µM (active) | 20.9 µM (active) | 18.7 µM (active) | 6.62 µM (active) | 18.7 µM (active) | – | 18.7 µM (active) | inactive | 10.5 µM (active) | – | 8.33 µM (active) | 4.69 µM (active) | – | – | –
14 | CNc1nc(Nc2ccc(C(=O)N3CCOCC3)cc2OC)ncc1Cl | inactive | – | – | – | – | inactive | inactive | – | inactive | – | – | 5.9 µM (active) | 14.8 µM (active) | 13.2 µM (active) | inactive | – | 112 | –
15 | O=C1NC(=O)C(=Cc2ccc(-c3ccc(F)cc3O)o2)S1 | inactive | – | – | 16.6 µM (active) | – | – | 14.8 µM (active) | – | inactive | 2.35 µM (active) | inactive | – | – | 2.96 µM (active) | 3.72 µM (active) | 0.833 µM (active) | – | –
16 | COc1cc(CNC(=O)CCCCC=CC(C)C)ccc1O | inactive | – | 18.7 µM (active) | inactive | inactive | – | inactive | – | inactive | 13.2 µM (active) | inactive | inactive | inactive | – | 14.8 µM (active) | – | 120 | –
